# Experimental data: PubChem BioAssay (NCI)
# This is part of a sample that, as a whole, favours compounds with a hit. Of some 83,000 tested, about 20% had one in any assay.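 For each line, cells grew in 96-well plates with the test compound present at a single concentration for 48 hours.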 Values without a mark were called inactive. Active and inactive are the calls of the source. Rule for the calls: active = growth percent below 10; inactive = the rest.
# Test system: HL-60(TB) leukemia
# Assay: NCI-60 one-dose screen, 48 h (100 = growth as untreated, 0 = no growth, -100 = all killed)
# Details: 10 µM unless noted
row,SMILES,growth
1,COc1ccc(CNc2c3ccccc3nc3ccc(OC)cc23)cc1,-20.7% (active)
2,O=C1c2cccc3cccc(c23)C(=O)N1N1C(=O)c2cccc3c(NC4CCCCC4)ccc(c23)C1=O,99.3%
3,CNS(=O)(=O)Nc1nccc(Cc2c(C)c3ccc(Oc4ncccn4)cc3oc2=O)c1F,27.9%
4,NNc1ncccn1,103%
5,CCN(C(=O)Nc1ccccc1Cl)c1ccccc1,113%
6,COc1ccc(C[C@H](N)C(=O)N[C@@H]2[C@@H](CO)OC(n3cnc4c(N(C)C)ncnc43)[C@@H]2O)cc1 (stereo not given in full),-29.9% (active)
7,COc1ccc(-c2nc(-c3nc4cc(Cl)c(Cl)cc4[nH]3)c3ccccn23)cc1,99.9%
8,C=C1C(=O)O[C@H]2[C@H]1CC/C(COC(=O)c1ccc(Cl)nc1)=C\CC[C@@]1(C)O[C@@H]21,-55.1% (active)
9,COc1ccc(-c2c3c(nc4n[nH]c(-c5ccc(Cl)cc5)c24)-c2ccccc2C(=O)C3=O)cc1,11.7%
10,COc1cc(C)c2sc3ccccc3c(=O)c2c1NCCN(C)C,61.2%
11,Cc1ccc(-c2onc3c(=O)[nH]nc(-c4ccccc4)c23)cc1,-8.12% (active)
12,CNc1ccc(Nc2ccc(S(=O)(=O)O)cc2)c2c1C(=O)c1ccccc1C2=O,120%
13,O=C1NC(=O)C(Cn2cnc3ccccc32)N1 (stereo not given),95.8%
14,COc1ccc(-c2nnc(COc3ccc(NC(=O)Nc4ccccc4)cc3F)o2)cc1,86.8%
15,O=C(Nc1nc2ccc(C(F)(F)F)cc2s1)c1cc(Cl)ccc1O,-54.4% (active)
16,COc1cc(N2CCC(N3CCN(C)CC3)CC2)ccc1Nc1ncnc(Nc2ccccc2S(=O)(=O)C(C)C)n1,102%
17,O=C(CCc1nnc(Cn2ccnc2)o1)c1nc2ccccc2[nH]1,106%
18,Cn1c(/C=C(\C#N)c2cccc(C(F)(F)F)c2)nc2c(N3CCOCC3)nc(Cl)nc21,-25.2% (active)
19,CCN1C(=O)N(CC)C2C1NN=c1s/c(=C3\C(=O)N(CC(C)(C)C)c4ccccc43)c(=O)n12 (stereo not given),-26.1% (active)
20,c1ccc2cc(C[n+]3ccn(CCCCCCCCCCn4cc[n+](Cc5ccc6ccccc6c5)c4)c3)ccc2c1,-67.8% (active)

row,SMILES,growth
1,C=C1c2nc3ccccc3n2C=C(c2cccc(Cl)c2)N1Cc1ccc(OC)cc1,-25% (active)
2,CSc1nc(-c2ccco2)c2c(N)[nH]nc2n1,82.9%
3,CCCCCCCCN(CCCCCCCC)CC(O)c1ccc(Cl)c(C)c1Cl (stereo not given),106%
4,O=Cc1ccc2nc(C(Cl)(Cl)Cl)ccc2c1,104%
5,Cc1ccc(C)c2c1SC1=NNC(Oc3ccc(Cl)cc3)=C(C#N)C(=N)N12,122%
6,CC1=C[C@H]2c3c(c(O)c(O)c4oc5cc(O)ccc5c(=O)c34)[C@H](c3cc(O)c(O)c4oc5cc(O)ccc5c(=O)c34)[C@H]2C(C)(C)C1,17.8%
7,O=S(=O)(NCCNc1nccc(-c2c(-c3cccc(O)c3)nc3occn23)n1)c1ccc(C(F)(F)F)cc1,79.1%
8,Cc1nc2ccccc2c(/C=C/c2ccc(Br)cc2)c1C(=O)/C=C/c1ccccc1,2.74% (active)
9,Cc1ccc2c(c1)C(C)Cc1c(N(C)C)ncnc1N2C (stereo not given),-5.91% (active)
10,CCCCC(C=O)(C=C=C(C)C)CC (stereo not given),104%
11,COc1ccc(-c2nc(SCC(C)C)nc(Nc3ccccc3)c2C#N)cc1,88.6%
12,N#Cc1c(N)c(C(=O)c2ccc3c(c2)OCCO3)n2c1CCCC2,-19.2% (active)
13,COc1ccccc1C(OC(C)=O)OC(C)=O,87%
14,CCN(CC)CCN1C(=O)c2c(c(C)c3c(oc4cc(OC)ccc43)c2C)C1=O,85.8%
15,O=c1cc(CSc2nnc(-c3ccc(F)cc3)o2)c2ccc3ccccc3c2o1,99.9%
16,CCN1CCN(C(=O)[C@]23CC[C@@H](C)[C@H](C)[C@@H]2C2=CC[C@@H]4[C@@]5(C)CCC(=O)C(C)(C)[C@@H]5CC[C@@]4(C)[C@]2(C)CC3)CC1,-44.6% (active)
17,O=C(Nc1ccc(Cl)cc1F)c1cc(F)ccc1O,-43.8% (active)
18,CN1CCN(CC(O)COc2c(Br)c(Br)c(Br)c3c2OC(C)(C)C3)CC1 (stereo not given),35.5%
19,O=C1C=CC(=O)N1c1cc(Cl)c(Cl)cc1Cl,80.4%
20,CCC1S/C(=N\N=C(/C)c2cccs2)N(c2ccccc2)C1=O (stereo not given),59.2%
